These results are taken from PubChem BioAssay (EPA / NIEHS).

Several values for one entry are separate records, joined by “and”; a condition that tells them apart may be missing. Identical values can stand only once. Results filed as inconclusive are left out. Some structures have more than one record in an assay (separate samples or runs), and their calls can disagree. Activity calls are given as the source filed them. Rule for the calls: active = hit-call score of the fitted dose curve at least 0.9, where 1 is the maximum; inconclusive = response in the unintended direction; inactive = score below 0.9.

Sequence of Cellular tumor antigen p53 (Homo sapiens) (P04637 whole entry, looked up): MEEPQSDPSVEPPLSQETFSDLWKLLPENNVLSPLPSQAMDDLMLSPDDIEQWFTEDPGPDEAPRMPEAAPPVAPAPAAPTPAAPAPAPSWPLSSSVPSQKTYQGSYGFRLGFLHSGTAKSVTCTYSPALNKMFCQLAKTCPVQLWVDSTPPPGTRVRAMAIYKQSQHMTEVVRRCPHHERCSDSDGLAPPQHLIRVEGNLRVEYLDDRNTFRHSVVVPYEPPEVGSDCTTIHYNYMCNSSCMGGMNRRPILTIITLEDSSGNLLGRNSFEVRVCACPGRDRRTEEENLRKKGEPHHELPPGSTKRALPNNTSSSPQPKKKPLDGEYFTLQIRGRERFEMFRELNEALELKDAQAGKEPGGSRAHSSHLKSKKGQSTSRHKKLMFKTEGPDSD

The target of the first test is Cellular tumor antigen p53 (Homo sapiens) (UniProt P04637). In words: TOX21_p53_BLA_p2_ratio: Tox21 HCT-116 p53 Agonism Beta-lactamase Assay, Ratio, Phase 2 (AID 2283592). A digest of the protocol:
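Read-out is the blue/green (460/530 nm, 405 nm excitation) ratio after 2 h CCF4-AM loading, fitted as gain versus DMSO. Compounds, pinned at 217-fold dilution from DMSO stocks, stayed 16 h on HCT-116 beta-lactamase reporter cells seeded 5 h earlier.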
As for `CCCCOC(=O)COC(=O)c1ccccc1C(=O)OCCCC`, the outcome was inactive.

Turning to `Nc1nc(=S)[nH][nH]1`, the outcome was inactive.

With `CC(C)C(C)(N)C#N` (stereo not drawn), the outcome was inactive.

For the molecule `O=C(O)c1cc(I)cc(I)c1I`, the outcome was inactive.

Consider `O=C(Cc1ccccc1)OCCc1ccccc1`, for which the result was inactive.

Tested on in the next test: not listed separately
In words: TOX21_p53_BLA_p3_viability: Viability Assessment in the Tox21 HCT-116 p53 Agonism Beta-lactamase Assay, Phase 3 (AID 2283593).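 Note: cells exposed to compound for 16 h before reading.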 A digest of the protocol:
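HCT-116 cells (4000/well) rested 5 h at 37C, then got DMSO compounds by pin tool (217-fold dilution) for 16 h at 37C, 5% CO2. After the bla read, CellTiter-Glo was added and luminescence read at 30 min, room temperature.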
As for `OC(c1ccc(Cl)cc1)(c1ccc(Cl)cc1)c1cccnc1`, the molecule was called inactive.

In the case of `CCCCCCCCCCCCN(C)C`, the molecule was called inactive.

`CCOC(=O)CC(=O)CCl`: the result was inactive.

In general, AC50 refers to the midpoint of the concentration-response curve, whichever way the signal moves. On to `O=S1OC[C@@H]2[C@H](CO1)[C@]1(Cl)C(Cl)=C(Cl)[C@@]2(Cl)C1(Cl)Cl` (stereo partly drawn), for which the AC50 was 84.1 µM (active).

Turning to `O=[N+]([O-])c1cc([As](=O)(O)O)ccc1O`, the molecule was called inactive.

Regarding `Cl[C@H]1OCCO[C@@H]1Cl`, the call was inactive.

Take `CCOP(=S)(OCC)SCSc1cc(Cl)ccc1Cl`: the outcome was inactive.

In the case of `CCCCCCCCCCCCCCC(Br)C(=O)O` (stereo not drawn), the AC50 is 41.4 µM (active).

With `C#CCOC(=O)/C=C(C)/C=C/CC(C)CCCC(C)C` (stereo not drawn), the result was inactive.

With `O=S1(=O)OC(c2cc(Br)c(O)c(Br)c2)(c2cc(Br)c(O)c(Br)c2)c2ccccc21`, the AC50 is 8.86 µM (active).

Regarding `C[CH2][Hg][S]c1ccccc1C(=O)O`, the half-maximal activity concentration (AC50) was 46.1 µM (active) and 6.74 µM (active).

With `OCC(c1ccc(Cl)cc1)c1ccc(Cl)cc1`, the call was inactive.

With `Cc1cc(Cl)ccc1OC(C)C(=O)O` (stereo not drawn), the molecule was called inactive.

Regarding `O=C1c2ccccc2C(=O)C1C(=O)C(c1ccccc1)c1ccc(Cl)cc1` (stereo not drawn), the AC50 is 15.9 µM (active).

As to `CCNc1nc(NCC)nc(SC)n1`, the molecule was called inactive.

Consider `CC(C)(C#N)N=NC(C)(C)C#N`, for which the molecule was classed as inactive.

For the molecule `COP(=S)(OC)Oc1cc(Cl)c(I)cc1Cl`, the molecule was called inactive.

For the molecule `CC(C)=CC1C(C(=O)OCc2cccc(Oc3ccccc3)c2)C1(C)C` (stereo not drawn), the outcome was inactive.

For the molecule `O=C(NC(=O)c1c(F)cccc1F)Nc1cc(Cl)c(Oc2ncc(C(F)(F)F)cc2Cl)c(Cl)c1`, the outcome was inactive.

As to `Clc1cc(C(Cl)(Cl)Cl)cnc1Cl`, the outcome was inactive.

Regarding `Cc1cc(-c2cc(C)c(N)c(C)c2)cc(C)c1N`, the outcome was inactive.

For the molecule `CCCCN(CCCCO)N=O`, the outcome was inactive.

On to `Brc1ccc(Br)cc1`, for which the result was inactive.

On to `c1ccc2c(c1)Oc1ccccc1O2`, for which the outcome was inactive.

Turning to `C=C(C)C(=O)OCC(CC)CCCC` (stereo not drawn), the call was inactive.

For the molecule `O=c1oc2ccccc2c(O)c1C(CC(O)c1ccc(-c2ccc(Br)cc2)cc1)c1ccccc1` (stereo not drawn), the AC50 was 15.2 µM (active) and the call was inactive.

Turning to `Clc1ccc(C(Cl)(Cl)Cl)cn1`, the outcome was inactive.
